Reference: the OligoGym collection

Each sequence was assayed against FZD1 (assay: pooled miR-30 sensor sort-seq; sequence = guide strand). Settings: shRNA.

Sequence	sensor-assay potency score (higher = more potent)
ATGAAGACCGTGAAGTCCGGGC	-0.0414
TACTTAATCATGAAGACCGTGA	-0.126
TTGTCATTACACACCACTCGGT	-0.649
TTGCTGGTCCAGAACTCTGGAA	-1.24

Each sequence was assayed against FZD4 in the same assay as above. Settings: shRNA.

Sequence	sensor-assay potency score (higher = more potent)
TCTTTCTAACTTGTCTGTCTTT	-0.962
TCAGTCTTTCTAACTTGTCTGT	-0.388
TTTGCTATCTGAAAGACCCAGT	0.327
AACTTGTCTGTCTTTGTCCCAT	0.289
TATCAGTGAACTCCTTGGCTGA	-0.901
TATTATAGCACATACTGAGAAA	-1.2
TTGACTGAAAGACACATGCCGC	-0.778
TTTTAGTAGAATTTCCTCCAAA	-0.591
TTGGTTTCCAACATAGCACAAG	-0.766
TAACAGGCAATCACACACGTTG	-0.53
TACAGTACTGAGAACACCCCAA	0.428

These sequences were tested against FZD5 in the same assay as above. Settings: shRNA.

Sequence	sensor-assay potency score (higher = more potent)
TAGAGCATAGGAAGAAGCGCAG	-0.267
TTCTCCAGCTTGTCCGTCTTGG	-0.54
TCCATGTCGATGAGGAAGGTGG	-1.25
TCCAGCTTGTCCGTCTTGGTGC	-1.11
TAGAGCAGCGTGAAGATGCCGA	0.0125
TAGCAGGCCACCACAATGCTGG	-0.787
TCTCGCGGTAGTGCTGCTCGTA	-1.3
TACTTGAGCATGAGCACCCAGT	-0.921
TTCCATGTCGATGAGGAAGGTG	-0.703
TTGATGACGCTGCGGATGCGGA	-1.12
AGGAGCAGCAGCAACAGCGAGG	-2.13
TAGGAAGAAGCGCAGGTCCGGC	-0.902

What follows are sequences tested against FZD8 in the same assay as above. Settings: shRNA.

Sequence	sensor-assay potency score (higher = more potent)
TGTAGGTGTAGTTGTAGCCGAT	-0.983
TATATCTGTTCTTACAGGGGTA	-0.151
TATCATGCTAATAGCAATCAAC	-0.951
TACTTGAGCATGAAGACGGCGT	0.273
TTTACTTAAGGCATTTGCCTGG	0.501
TGTTGCTTGATGACCGAGCGGA	-0.353
TTGATGACCGAGCGGATGCGGA	-1.04
TAAGACACGGAGCTCGCCGTGC	-0.78
TTCTTGTAGTCCTCTAGGCAGA	-1.02
TTATATCTGTTCTTACAGGGGT	-0.138
ATAATTAAGACATTTCTTGTTT	0.00747
TTGTAGTCCATGCACAGCGTGT	-1.01
